According to the supplement of paper PMC8728848:
About 410 targets per protein were measured; listed, in parts, are those with the strongest signals and a random draw of the rest.

Assays:
Assay in all cases: glycan array binding signal (z-score within array); higher = stronger binding
Details in all cases: glycan notation: IUPAC condensed, linker removed
[1] = biological target: Kdn(a2-3)Gal(b1-4)GlcNAc
Method in brief: (§1)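 The Consortium for Functional Glycomics database supplied 3228 glycan arrays, of which those lacking an available protein sequence were dropped. The binding signal, a within-array Z-score, was averaged across arrays of the same protein sequence and across linkers. Negative scores can be read as non-binding.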

[2] = biological target: Man(a1-2)Man(a1-3)Man
Method in brief: as §1

[3] = biological target: Man(a1-2)Man(a1-3)[Man(a1-2)Man(a1-6)]Man(a1-6)[Man(a1-2)Man(a1-2)Man(a1-3)]Man(b1-4)GlcNAc(b1-4)GlcNAc
Method in brief: as §1

[4] = biological target: Neu5Ac(a2-3)Gal(b1-3)GalNAc(b1-3)Gal(a1-4)Gal(b1-4)Glc
Method in brief: as §1

[5] = biological target: Neu5Ac(a2-3)Gal(b1-4)GlcNAc
Method in brief: as §1

[6] = biological target: Neu5Ac(a2-3)Gal(b1-4)GlcNAc(b1-2)Man(a1-3)[GlcNAc(b1-4)][Neu5Ac(a2-3)Gal(b1-4)GlcNAc(b1-2)Man(a1-6)]Man(b1-4)GlcNAc(b1-4)GlcNAc
Method in brief: as §1

[7] = biological target: Neu5Ac(a2-3)Gal(b1-4)GlcNAc(b1-2)Man(a1-3)[Neu5Ac(a2-3)Gal(b1-4)GlcNAc(b1-2)Man(a1-6)]Man(b1-4)GlcNAc(b1-4)GlcNAc
Method in brief: as §1

[8] = biological target: Neu5Ac(a2-3)Gal(b1-4)[Fuc(a1-3)]GlcNAc6S
Method in brief: as §1

[9] = biological target: Neu5Ac(a2-3)GalNAc
Method in brief: as §1

[10] = biological target: Neu5Ac(a2-6)Gal
Method in brief: as §1

[11] = biological target: Neu5Ac(a2-6)Gal(b1-4)GlcNAc(b1-2)Man(a1-6)[Man(a1-3)]Man(b1-4)GlcNAc(b1-4)GlcNAc
Method in brief: as §1

[12] = biological target: Neu5Ac(a2-6)Gal(b1-4)GlcNAc(b1-2)[Neu5Ac(a2-6)Gal(b1-4)GlcNAc(b1-4)]Man(a1-3)[GlcNAc(b1-4)][Neu5Ac(a2-6)Gal(b1-4)GlcNAc(b1-2)[Neu5Ac(a2-6)Gal(b1-4)GlcNAc(b1-6)]Man(a1-6)]Man(b1-4)GlcNAc(b1-4)GlcNAc
Method in brief: as §1

[13] = biological target: Neu5Ac(a2-6)Gal(b1-4)GlcNAc(b1-2)[Neu5Ac(a2-6)Gal(b1-4)GlcNAc(b1-4)]Man(a1-3)[GlcNAc(b1-4)][Neu5Ac(a2-6)Gal(b1-4)GlcNAc(b1-4)Man(a1-6)]Man(b1-4)GlcNAc(b1-4)GlcNAc
Method in brief: as §1

[14] = biological target: Neu5Ac(a2-6)Gal(b1-4)GlcNAc(b1-3)Gal(b1-4)GlcNAc(b1-3)Gal(b1-4)GlcNAc(b1-2)Man(a1-3)[Neu5Ac(a2-6)Gal(b1-4)GlcNAc(b1-3)Gal(b1-4)GlcNAc(b1-3)Gal(b1-4)GlcNAc(b1-2)Man(a1-6)]GalNAc
Method in brief: as §1

[15] = biological target: Neu5Ac(a2-6)Gal(b1-4)GlcNAc(b1-3)[Neu5Ac(a2-6)Gal(b1-4)GlcNAc(b1-6)]GalNAc
Method in brief: as §1

[16] = biological target: Neu5Gc(a2-3)Gal(b1-4)[Fuc(a1-3)]GlcNAc
Method in brief: as §1

B1: B3GalT2 (Rattus norvegicus) (protein)
chain: LMLQWRRRHCCFAKMSWNAKRSLFRTHLMGVLSLVFLFAMFLFFNHHDWLPGRPGFKENPVTYTFRGFRSTKTETNQSSLRNIWKEVVPQTLRPQTATNSNNTELSPQGVTGLENTLSANGSIYNEKGTGHPNSYHFKYIINEPEKCQEKSPFLILLIAAEPGQIEARRAIRQTWGNETLAPGIQITRIFLLGISIKLNGYLQHAIQEESIQYHDIIQQEYLDTYYNLTIKTLMGMNWVATYCPHTPYVMKTDSDMFVNTEYLIHKLLKPDLPPRHNYFTGYLMRGYAPNRNKDSKWYMPPDLYPSERYPVFCSGTGYVFSGDLAEKIFKVSLGIRRLHLEDVYVGICLAKLRVDPVPPPNEFVFNHWRVSYSSCKYSHLITSHQFQPSELIKYWNHLQQNKHNACVNAAKEKAGRYRHRKLH
glycan array binding signal (z-score) [1]: 2.76
glycan array binding signal (z-score) [2]: 0.139
glycan array binding signal (z-score) [3]: -0.337
glycan array binding signal (z-score) [4]: -0.318
glycan array binding signal (z-score) [5]: 1.9
glycan array binding signal (z-score) [6]: 0.483
glycan array binding signal (z-score) [7]: 1.88
glycan array binding signal (z-score) [8]: 0.576
glycan array binding signal (z-score) [9]: 2.8
glycan array binding signal (z-score) [10]: 2.53
glycan array binding signal (z-score) [11]: 0.005
glycan array binding signal (z-score) [12]: 2.01
glycan array binding signal (z-score) [13]: 1.82
glycan array binding signal (z-score) [14]: 2.1
glycan array binding signal (z-score) [15]: -1.14
glycan array binding signal (z-score) [16]: -0.164
